TR SRC2 fluor cs: counter-screen for TRb-SRC2 inhibitors: fluorescence interference; 0.29% of 280,000 active; AID 1479; Potency, µM (highest dose often 106 µM), without a hit: at the top dose fluorescence change, negative = quenching; TRb/SRC2 Texas Red total fluorescence interference; active means well fitted curve in either direction with a large enough effect; inconclusive means small, poorly fitted or top-dose-only effect
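Human TRb ligand-binding domain at 0.6 uM with 20 nM Texas Red SRC2 peptide in Tris buffer containing 1 uM T3 and 5% DMSO, incubated with compound 5 h at ambient temperature. Total fluorescence (555/632 nm) calculated as parallel + 2 × perpendicular.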
Tau FP inhib: inhibitors of human tau fibril formation. K18 P301L tau heparin fibrillization, Alexa594 FP, 6 h. Potency, µM (highest dose often 57.7 µM), for inactives: at the highest dose activity, negative = inhibition, actives largely listed as inhibitors. 0.39% of 280,000 active. AID 1468; further: nearly all actives have a fitted effect of over 55% in size
Target sequence (P10636 561-689 P618L limits assumed): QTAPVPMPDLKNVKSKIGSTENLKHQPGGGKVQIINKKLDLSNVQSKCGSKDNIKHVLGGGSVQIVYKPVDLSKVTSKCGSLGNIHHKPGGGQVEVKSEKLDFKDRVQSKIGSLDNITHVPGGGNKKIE
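Recombinant K18 P301L […], labeled with Alexa 594 at 0.24 uM over 15 uM unlabeled; heparin inducer 20 uM final; 37 C, 6 hr; FP endpoint.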
TRb SRC2 PPI: inhibitors of human thyroid hormone receptor beta-SRC2 interaction; 0.065% of 280,000 active; AID 1469; Potency, µM (top dose mostly 106 µM), inactives show at the highest dose activity change, negative = inhibition, hits mostly inhibitors; TRbeta-SRC2 peptide binding, fluorescence polarization; receptor liganded with 1 µM T3; P10828;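 further: plate controls were bound peptide for no effect and peptide without receptor for full effect; nearly all actives have a fitted effect of over 50% in size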
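TRb LBD 0.6 uM + Texas Red SRC2 peptide 20 nM, 1 uM T3, Tris buffer w/ 5% DMSO; compound pinned, 5 h RT; FP read ex 555/em 632; normalized to unbound and bound controls.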
RGS12 GoLoco inh: inhibitors of human Gai1-RGS12 GoLoco interaction (red fluorophore). P63096. Gai1:RGS12 GoLoco peptide FP, rhodamine, 10 min. Potency, µM (highest dose often 61.6 µM), for the others: at the top dose activity, negative = inhibition, usual class: inhibitors. 0.44% of 230,000 active. AID 880; active means well fitted inhibition curve with a large enough effect, not every such curve was filed as active; inactive means no such curve, though single readings can be large or run the other way; further: nearly all actives have a fitted effect of over 30% in size
Target sequence (P63096 whole entry, looked up): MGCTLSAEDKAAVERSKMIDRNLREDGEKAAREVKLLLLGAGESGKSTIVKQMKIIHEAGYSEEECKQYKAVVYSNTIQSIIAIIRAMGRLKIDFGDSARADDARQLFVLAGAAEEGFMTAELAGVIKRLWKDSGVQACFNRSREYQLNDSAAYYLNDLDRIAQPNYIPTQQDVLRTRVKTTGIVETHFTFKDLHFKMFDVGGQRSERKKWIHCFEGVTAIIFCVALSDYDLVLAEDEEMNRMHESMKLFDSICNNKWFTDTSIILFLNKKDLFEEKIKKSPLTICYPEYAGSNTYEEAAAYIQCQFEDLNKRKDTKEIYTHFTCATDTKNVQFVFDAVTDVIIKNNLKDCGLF
Tau fibril ThT: tau fibrillization inhibition (ThT binding); 2.1% of 270,000 active; recombinant tau K18 P301L, heparin-induced fibrillization, ThT fluorescence; Potency, µM (highest dose often 57.4 µM), inactives show at the top dose activity, negative = inhibition, hits mostly inhibitors; P10636; further: nearly all actives have a fitted effect of over 55% in size
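In this qHTS, human K18 P301L tau is incubated with compound and heparin for 6 hr at 37 C, and Thioflavin T fluorescence then reports fibril load.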
Tau fluor counter: counter-screen for tau fibril formation inhibitors. Potency, µM (doses to about 57.7 µM), inactives show top-dose activity change, negative = decrease. 0.93% of 280,000 active. tau K18 P301L Alexa594 fluorescence, heparin fibrillization; further: nearly all actives have a fitted effect of over 55% in size
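Human tau K18 P301L (15 uM unlabeled, 0.24 uM Alexa 594-labeled) in 100 mM sodium acetate pH 7 with 20 uM heparin, 6 hr at 37 C. ThT 30 uM added, 1 hr ambient; Alexa 594 FP and total fluorescence read at 555/632 nm.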
Numbers without * were called inactive; ? = inconclusive; nt = no result shown; [ ] = another dose, or the depositor's remark. Shown are actives, neighbours in structure and some others; about 3.2% of the full set was active somewhere. Unless noted, the call rests on the fitted dose curve; in most records, active means well fitted curve in the direction sought with a large enough effect; inconclusive means small, poorly fitted or top-dose-only effect, or another doubt; inactive means no such curve, though single readings can be large; an effect the other way counts as inactive or inconclusive. Unless noted, on the % scale 0 is the no-effect control and ±100 the full control effect; potency means the concentration at half of the fitted maximal effect.

SMILES	TR SRC2 fluor cs	Tau FP inhib	TRb SRC2 PPI	RGS12 GoLoco inh	Tau fibril ThT	Tau fluor counter
O=[N+]([O-])c1ccc(N2CCN(C(=S)NCc3ccc(Cl)cc3)CC2)cc1	-0.2%	?	-8.7%	13.4%	?	?
Cc1ccccc1-n1c(=O)/c(=C\c2ccco2)s/c1=C(/C#N)C(=O)Nc1ccccc1	-9.7%	?	?	133.1%	15.8µM*	-29.4%
COc1ccc(C(=O)C2C3C4COC(O4)C(=O)C3C3C=Cc4ccccc4N32)c(OC)c1 (stereo not drawn)	22.4µM*[fluorescent]	11.2µM*	7.08µM*	95.0%	20µM*	20µM*[fluorescent]
CCC1CN(C(=O)N2CCC(C(=O)N3CCN(c4ccccc4)CC3)CC2)c2ccccc2O1 (stereo not drawn)	-3.5%	?	0.6%	nt	?	11.2µM*[quencher]
CCn1c(O)c(/C=C/C=C/C=Nc2ccccc2)sc1=S	3.3%	-3.2%	10.8%	184.8%	?	0.3%
O=C1c2ccccc2C(=O)c2c(Nc3cc4c5c(ccc6c7ccc8c9c(cc(Nc%10cccc%11c%10C(=O)c%10ccccc%10C%11=O)c(c3c56)c97)-c3ccccc3C8=O)C(=O)c3ccccc3-4)cccc21	nt	nt	nt	12.4%[14.2 µM]	nt	nt
Cc1ccc(NS(=O)(=O)c2cc([N+](=O)[O-])ccc2NNC(=S)Nc2cccc(Cl)c2)c(C)c1	?	?	6.3%	287.5%	10µM*	7.94µM*[quencher]
CCCc1cc2c(OC(=O)CC)c(-c3ccc(C(=O)OCC)o3)c(=O)oc2cc1OC	-9.5%	5.1%	3.6%	-2.4%	25.1µM*	-27.4%
Cc1cccc(N=Nc2c(N)n[nH]c2-c2ccc(Cl)cc2)c1	-1.0%	?	-4.3%	2.5%	?	8.91µM*[quencher]
Cc1ccc2nc(-c3ccc(Cl)c(NC(=O)c4cccc([N+](=O)[O-])c4C)c3)oc2c1	15.8µM*[quencher]	-14.2%	-2.1%	nt	-12.2%	-16.9%
COC/C=C/C1=CC2=CC(=O)C(C)(OC(=O)c3cnc4ccccc4n3)C(=O)C2=CN1CC1CC1 (stereo not drawn)	-3.0%[11.2 µM]	1.4%[11.6 µM]	-0.8%[11.2 µM]	-2.8%[14.2 µM]	?	-27.9%[11.6 µM]
Cc1ccccc1C1CC(=O)Oc2cc(O)ccc21 (stereo not drawn)	100µM*[fluorescent]	?	?	-11.3%[88.7 µM]	-11.8%[126 µM]	-4.2%[126 µM]
CC1=NN(c2ccccc2)C(=O)/C1=C/N(C)C	-2.0%	-11.9%	-15.7%	0.8%	-8.9%	-5.0%
COc1ccc(NC(=O)c2ccc3c(c2)N(Cc2cccc(Cl)c2)C(=O)c2ccccc2S3(=O)=O)cc1Cl	-1.0%	15.8µM*	0.0%	nt	12.2%	-17.4%
Cc1ccc2nc(-c3ccc(N)cc3)sc2c1	-4.9%	7.7%	-0.1%	9.5%	5.62µM*	?
CCOC(=O)c1ccc(N2N=C(C)/C(=C/C=C/c3ccco3)C2=O)cc1	-28.9%	?	5.1%	32.6%	3.16µM*	?
CCn1ccc2cc(S(=O)(=O)N3CCCN(C(=O)NCC(C)C)CC3)ccc21	2.9%	-0.5%	-1.8%	nt	2.2%	-1.4%
COc1ccc2oc(=O)c(-c3nnc(-c4ccc(C)cc4)o3)cc2c1	20µM*[quencher]	-8.2%	-16.8%[53 µM]	nt	-7.9%	1.2%
Cc1nc2c(c(C)c1CCC(=O)NCc1ccc(F)cc1)c(=O)n(C)c(=O)n2C	-9.4%	-5.2%	-2.0%	nt	1.9%	-0.9%
COc1cccc2c1C(=O)c1c(O)c3c(c(O)c1C2=O)C[C@](O)(C(C)=O)C[C@H]3O[C@@H]1C[C@H](N)[C@H](O)[C@H](C)O1	14.1µM*[fluorescent]	nt	12.6µM*	3.16µM*	nt	nt
COc1cc(C2NC(=O)NC(C)=C2C(=O)OC(C)(C)C)ccc1OCC(=O)O (stereo not drawn)	0.8%	1.1%	-3.8%	-4.4%	-12.6%	2.9%
COc1cc(/C=C2/SC(=S)N(CC3CCCO3)C2=O)ccc1O (stereo not drawn)	14.4%	11.1%	27.6%	247.6%	14.1µM*	11.2µM*[quencher]
Cc1cc(/C=C2\SC(=S)NC2=O)c(C)n1C1CC1	-1.2%	4.9%	1.2%	38.0%	12.6µM*	-28.0%
CN(C)C1CCc2[nH]c3ccc(NC(=O)c4ccc(F)cc4)cc3c2C1 (stereo not drawn)	1.6%	nt	5.6%	nt	nt	nt
Cc1cc(O)c2ccccc2c1O	-5.8%	nt	0.8%	5.8%	nt	nt
SMILES	TR SRC2 fluor cs	Tau FP inhib	TRb SRC2 PPI	RGS12 GoLoco inh	Tau fibril ThT	Tau fluor counter
O=C1C2CC=CCC2C(=O)N1c1ccc(N2CCN(c3ccccn3)CC2)c([N+](=O)[O-])c1 (stereo not drawn)	-1.3%	2.5%	-1.6%	-6.1%	14.1µM*	-28.2%
CC(=O)NN1C(=O)/C(=C\c2ccc(Br)o2)SC1=S	7.9%	10.9%	4.8%	29.9%	25.1µM*	-25.4%
CCCCOc1ccc(CNC(=O)c2ccc(NC(=O)N3CCSc4ncccc43)cc2)cc1	1.0%	-10.5%	-6.8%	nt	?	-12.8%
CCOC(=O)c1cc(-c2ccccc2)sc1NC(=O)c1ccc(OC)cc1	0.6%	-7.5%	3.0%	-13.2%	-7.9%	-0.7%
O=C(CSc1nc2c([nH]c3ccccc32)c(=O)n1-c1ccccc1)Nc1ccc2c(c1)OCCO2	-1.4%	?	-4.5%	nt	-14.6%	?
CC(=O)OCC1=C(C(=O)O)N2C(=O)[C@@H](NC(=O)Cc3cccs3)[C@H]2SC1	-0.1%	?	-5.4%	11.6%	?	-15.1%
Nc1nc2c(c(=O)[nH]1)C(c1cccc3ccccc13)C1=C(N2)c2ccccc2C1=O (stereo not drawn)	-7.1%	-9.7%	2.3%	0.5%	10µM*	?
Cc1nc(-c2ccc(C)c(N3CCN(C(=O)Nc4ccc(Br)cc4)CC3)c2)no1	-30.2%	?	-1.6%	nt	9.6%	-25.7%
CCn1cc(S(=O)(=O)c2ccccc2)c(=O)c2cc(F)c(N3CCN(c4ccccc4)CC3)cc21	56.2µM*[quencher]	-5.0%	?	nt	8.2%	1.4%
CCOC(=O)c1ccc(NC(=O)Nc2ccc3c4c(cccc24)C(=O)N3CC)cc1	1.4%	-13.1%	-9.2%	17.6%	?	3.16µM*[quencher]
CCCn1cc(S(=O)(=O)c2ccc(CC)cc2)c(=O)c2cc(F)c(N(CC)CC)cc21	6.1%	-0.1%	5.7%	nt	0.6%	3.2%
Cc1ccc(Cl)cc1NC(=O)Cn1c(=O)n(C(C)C)c(=O)c2oc3ccccc3c21	-2.0%	-2.6%	7.8%	nt	10.2%	-7.0%
COc1ccc(N/C(=C(/C(Cl)=C(Cl)Cl)[N+](=O)[O-])n2nnc3ccccc32)cc1OC	-4.6%	?	0.2%	15.2%	14.1µM*	?
COc1ccccc1-c1nnc(C2CCN(C(=O)c3cccc(Cl)c3)CC2)o1	-0.4%	-3.0%	-2.8%	nt	-6.5%	-14.2%
O=C(NNc1c2ccccc2nc2ccccc12)c1cccc(O)c1	-13.6%	13.2%	-6.0%	29.9%	2.82µM*	14.1µM*[quencher]

Screens deposited in PubChem BioAssay by National Center for Advancing Translational Sciences (NCATS).
